{"source": "PubChem BioAssay (NCI)", "test": "NCI Yeast Anticancer Drug Screen. Data for the cln2 rad14 strain (AID 165);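 note: 0% = growth equal to vehicle treated cultures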", "conditions": "S. cerevisiae cln2 rad14 strain, stronger effect = higher value", "experimental": "Growth inhibition of yeast strains with defined genetic alterations is measured as a screen for potential anti-cancer activity. Selected strains with alterations in DNA damage repair or cell cycle control were exposed to compounds and growth inhibition was measured relative to vehicle treated controls. The strain used in this assay is cln2 rad14", "key": {"[1]": {"conditions": "at 5.0 µM (retest, dose inferred, filed as 0.5)"}, "[2]": {"conditions": "at 50.0 µM (retest, dose inferred, filed as 5.0)"}}, "note": "This is part of a sample that, as a whole, favours compounds with a hit. Of some 79,000 tested, about 15% had one in any assay. Unmarked numbers belong to inactive results. Active and inactive are the calls of the source. Cut-off read from the data, not from the text of the source: active = growth inhibition above about 70%; inactive = the rest.", "data": [{"smiles": "Cc1cc(Cl)c(C(C)C)cc1O", "values": [{"measurement": "growth inhibition", "setting": "[1]", "result": 2, "unit": "%"}, {"measurement": "growth inhibition", "setting": "[2]", "result": 51, "unit": "%"}, {"measurement": "growth inhibition", "setting": "at 50.0 µM", "result": 45, "unit": "%"}]}, {"smiles": "O=C1c2ccccc2C2(O)c3cc4ccccc4cc3OC12O", "note": "(configuration not stated)", "values": [{"measurement": "growth inhibition", "setting": "[1]", "result": -10, "unit": "%"}, {"measurement": "growth inhibition", "setting": "[2]", "result": 44, "unit": "%"}, {"measurement": "growth inhibition", "setting": "at 50.0 µM", "result": 37, "unit": "%"}]}, {"smiles": "O=C(O)c1cc(-c2ccc3c(c2)Nc2ccccc2S3)nc2ccc(F)cc12", "values": [{"measurement": "growth inhibition", "setting": "[1]", "result": 22, "unit": "%"}, {"measurement": "growth inhibition", "setting": "[2]", "result": "97% (active)"}, {"measurement": "growth inhibition", "setting": "at 50.0 µM", "result": "98.7% (active)"}]}, {"smiles": "Cc1c2cnccc2c(C)c2c1sc1ccccc12", "values": [{"measurement": "growth inhibition", "setting": "[1]", "result": 65, "unit": "%"}, {"measurement": "growth inhibition", "setting": "[2]", "result": "91% (active)"}, {"measurement": "growth inhibition", "setting": "at 50.0 µM", "result": "75.5% (active)"}]}, {"smiles": "O=C(OCc1ccccc1)c1ccccc1Cl", "values": [{"measurement": "growth inhibition", "setting": "[1]", "result": 4, "unit": "%"}, {"measurement": "growth inhibition", "setting": "[2]", "result": -11, "unit": "%"}, {"measurement": "growth inhibition", "setting": "at 50.0 µM", "result": -18.6, "unit": "%"}]}, {"smiles": "Cc1nc(C(N)=S)sc1C(=O)C/C(=N/N)C(=O)Nc1cccc(Cl)c1C", "values": [{"measurement": "growth inhibition", "setting": "[1]", "result": -28, "unit": "%"}, {"measurement": "growth inhibition", "setting": "[2]", "result": -15, "unit": "%"}, {"measurement": "growth inhibition", "setting": "at 50.0 µM", "result": -15.2, "unit": "%"}]}, {"smiles": "CC(=O)N=C1N(/C=C2\\C(=O)Oc3ccccc3C2=O)C(=O)/C(=C/c2ccc(Cl)cc2Cl)N1C", "values": [{"measurement": "growth inhibition", "setting": "[1]", "result": -3, "unit": "%"}, {"measurement": "growth inhibition", "setting": "[2]", "result": "91% (active)"}, {"measurement": "growth inhibition", "setting": "at 50.0 µM", "result": "89.8% (active)"}]}, {"smiles": "O=C(C[n+]1ccccc1)c1ccc2ccc3ccc(Cl)cc3c2c1", "values": [{"measurement": "growth inhibition", "setting": "[1]", "result": 2, "unit": "%"}, {"measurement": "growth inhibition", "setting": "[2]", "result": 39, "unit": "%"}, {"measurement": "growth inhibition", "setting": "at 50.0 µM", "result": -90.4, "unit": "%"}]}, {"smiles": "O=[N+]([O-])c1ccc2nc(CCl)[nH]c2c1", "values": [{"measurement": "growth inhibition", "setting": "[1]", "result": 35, "unit": "%"}, {"measurement": "growth inhibition", "setting": "[2]", "result": 56, "unit": "%"}, {"measurement": "growth inhibition", "setting": "at 50.0 µM", "result": 61, "unit": "%"}]}, {"smiles": "CN=c1ss/c(=N\\C(=S)N(C)C)n1-c1ccccc1", "values": [{"measurement": "growth inhibition", "setting": "[1]", "result": 8, "unit": "%"}, {"measurement": "growth inhibition", "setting": "[2]", "result": 13, "unit": "%"}, {"measurement": "growth inhibition", "setting": "at 50.0 µM", "result": 4.45, "unit": "%"}]}, {"smiles": "CN1C=C(C#N)CCC1Sc1ccc(Cl)cc1", "note": "(configuration not stated)", "values": [{"measurement": "growth inhibition", "setting": "[1]", "result": -3, "unit": "%"}, {"measurement": "growth inhibition", "setting": "[2]", "result": 11, "unit": "%"}, {"measurement": "growth inhibition", "setting": "at 50.0 µM", "result": "76.8% (active)"}]}, {"smiles": "CC(NNC(=S)N1CCCC1)c1ccccn1", "note": "(configuration not stated)", "values": [{"measurement": "growth inhibition", "setting": "[1]", "result": 48, "unit": "%"}, {"measurement": "growth inhibition", "setting": "[2]", "result": "98% (active)"}, {"measurement": "growth inhibition", "setting": "at 50.0 µM", "result": "99% (active)"}]}, {"smiles": "O=C(CSc1nnc(-c2ccc(N=Cc3ccc(Cl)cc3)cc2)o1)Nc1ccccc1Cl", "values": [{"measurement": "growth inhibition", "setting": "[1]", "result": 14, "unit": "%"}, {"measurement": "growth inhibition", "setting": "[2]", "result": 28, "unit": "%"}, {"measurement": "growth inhibition", "setting": "at 50.0 µM", "result": -54.5, "unit": "%"}]}, {"smiles": "CN(C)c1cc[c]([Sn]([c]2ccc(N(C)C)cc2)([c]2ccc(N(C)C)cc2)[c]2ccc(N(C)C)cc2)cc1", "values": [{"measurement": "growth inhibition", "setting": "[1]", "result": -12, "unit": "%"}, {"measurement": "growth inhibition", "setting": "[2]", "result": -12, "unit": "%"}, {"measurement": "growth inhibition", "setting": "at 50.0 µM", "result": 34.4, "unit": "%"}]}]}
